For 22 compounds, activity remaining results are on record in PubChem BioAssay AID743025 (Vanderbilt Specialized Chemistry Center, 2013).

Values without a mark were called inactive. Active and inactive are the calls of the source.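 Rule for the calls: active = IC50 below 10 µM at human M5 in a calcium flux test, acting as a negative modulator; inactive = the rest.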

In this experiment the target is Muscarinic acetylcholine receptor M5 (Homo sapiens) (UniProt P08912). The experiment in a line: M5 muscarinic receptor negative allosteric modulators, cell-based, single concentration, human M5 (AID 743025). The following applies: CHO-K1 hM5, ACh EC80 calcium flux, Fluo-4; at 10 µM; hits give low values. On the technique in general: Calcium assays in cells follow changes in intracellular calcium, usually with a dye or a luminescent sensor.
Muscarinic acetylcholine receptor M5 (Homo sapiens), sequence (P08912 whole entry, looked up): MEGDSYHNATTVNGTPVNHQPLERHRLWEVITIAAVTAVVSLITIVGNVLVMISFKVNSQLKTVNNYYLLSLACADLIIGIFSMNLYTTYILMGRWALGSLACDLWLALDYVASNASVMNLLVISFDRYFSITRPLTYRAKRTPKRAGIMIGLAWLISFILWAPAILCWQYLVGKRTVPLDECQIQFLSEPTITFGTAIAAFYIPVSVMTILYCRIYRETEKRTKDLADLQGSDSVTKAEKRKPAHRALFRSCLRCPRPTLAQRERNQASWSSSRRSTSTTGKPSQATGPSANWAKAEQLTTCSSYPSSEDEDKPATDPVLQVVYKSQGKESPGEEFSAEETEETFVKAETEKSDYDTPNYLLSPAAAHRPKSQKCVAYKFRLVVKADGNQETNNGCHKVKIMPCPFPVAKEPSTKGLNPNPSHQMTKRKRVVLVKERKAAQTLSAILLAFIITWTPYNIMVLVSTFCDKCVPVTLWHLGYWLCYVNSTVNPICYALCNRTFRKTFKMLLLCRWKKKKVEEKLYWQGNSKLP
For the compound `Cc1ccccc1C(=O)N1CCN2C(=O)c3ccccc3C12c1ccccc1` (configuration not stated), the activity remaining is 50.5% (active).

Consider `O=C(c1ccc(C(F)(F)F)cc1)N1CCCN2C(=O)c3ccccc3C12c1ccc(Cl)cc1` (configuration not stated), for which the activity remaining is 75.7%.

With `O=C(Nc1cccc(Cl)c1)N1CCN2C(=O)c3ccccc3C12c1ccccc1` (configuration not stated), the activity remaining was 83%.

For the compound `O=C(c1ccc(Cl)cc1)N1CCCN2C(=O)c3ccccc3C12c1ccccc1` (configuration not stated), the activity remaining is 54% (active).

Turning to `O=C(c1ccc(OC(F)(F)F)cc1)N1CCN2C(=O)c3ncccc3C12c1ccccc1` (configuration not stated), the activity remaining is 73.1%.

With `Clc1ccc(C2(c3ccccc3)CCCN2)cc1` (configuration not stated), the activity remaining is 68.9%.

As to `O=C(c1ccccn1)N1CCN2C(=O)c3ccccc3C12c1ccccc1` (configuration not stated), the activity remaining was 100%.

For the compound `CC(C)(C)NC(=O)N1CCN2C(=O)c3ccccc3C12c1ccccc1` (configuration not stated), the activity remaining was 83.8%.

Consider `O=C(c1ccc(F)cc1)N1CCCN2C(=O)c3ccccc3C12c1ccc(Cl)cc1` (configuration not stated), for which the activity remaining is 76%.

On to `O=C1c2ccccc2C2(c3ccccc3)N1CCN2C(=O)C(Cl)(Cl)Cl` (configuration not stated), for which the activity remaining was 55.1% (active).

Turning to `COc1ccccc1NC(=O)N1CCN2C(=O)c3ccccc3C12c1ccccc1` (configuration not stated), the activity remaining is 86.6%.

As for `Cc1ccc(C(=O)N2CCN3C(=O)c4ncccc4C23c2ccccc2)cc1` (configuration not stated), the activity remaining is 63.1%.

As to `COc1ccc(C23NCCN2C(=O)c2ccccc23)cc1` (configuration not stated), the activity remaining was 72.7%.

In the case of `O=C1c2ccccc2C2(c3ccccc3)Nc3ccccc3N12` (configuration not stated), the activity remaining was 81.8%.

`CSc1cccc(NC(=S)N2CCN3C(=O)c4ccccc4C32c2ccccc2)c1` (configuration not stated): the activity remaining was 77.7%.

Take `COc1ccc(C23c4ccccc4C(=O)N2CCN3C(=O)c2cccc(C)c2)cc1` (configuration not stated): the activity remaining is 61.1%.

For `O=C(c1ccc(F)c(F)c1)N1CCN2C(=O)c3ccccc3C12c1ccccc1` (configuration not stated), the activity remaining is 0.88% (active).

Regarding `O=C(c1ccccc1)N1CCN2C(=O)c3ccccc3C12c1ccc(Cl)cc1` (configuration not stated), the activity remaining is 1.2% (active).

On to `O=C(Nc1ccc(Cl)cc1)N1CCCN2C(=O)c3ccccc3C12c1ccccc1` (configuration not stated), for which the activity remaining is 84.5%.

In the case of `Cc1ccc(S(=O)(=O)N2CCN3C(=O)c4ccccc4C32c2ccccc2)cc1` (configuration not stated), the activity remaining was 73.4%.

Take `CCCN1C(=O)c2ccccc2C1c1ccccc1` (configuration not stated): the activity remaining is 86.1%.

Regarding `CC(C)Oc1ccc(C(=O)N2CCN3C(=O)c4ccccc4C23c2ccc(Cl)cc2)cc1` (configuration not stated), the activity remaining was -1.43% (active).
